In PubChem BioAssay AID1159580 (chemical genetic matrix, 2015):
Hit rate of the full screen: of about 5,500 compounds, about 2,000 (36%) were called active. Not shown: some 18% with an inconclusive outcome. No stated cut-off is given here; in the data, active means normalized growth mostly below about 0.91 (no sharp cut-off); inconclusive means no clear call, values can overlap the other calls; inactive means mostly above about 0.92. This is one part of the list.

Experiment: chemical genetic growth profiling, strain panel (AID 1159580);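 further: tested at 20 µM; growth read once vehicle control cultures reached saturation at 30 °C; 1 = growth at the plate median or of vehicle wells; lower values mean less growth of the strain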
Conditions: growth OD

Measured: normalized growth

NC(=O)c1ccc[n+]([C@@H]2O[C@H](COP(=O)([O-])OP(=O)(O)OC[C@H]3O[C@@H](n4cnc5c(N)ncnc54)[C@H](OP(=O)(O)O)[C@@H]3O)[C@@H](O)[C@H]2O)c1
inactive: S. cerevisiae deletion strains, locus YAL013W, strain DEP1, active compounds read low 1.02 | S. cerevisiae deletion strains, locus YBR021W, strain FUR4, active compounds read low 1 | S. cerevisiae deletion strains, locus YBR229C, strain ROT2, active compounds read low 1.03 | S. cerevisiae deletion strains, locus YCL029C, strain bik1, active compounds read low 1 | S. cerevisiae deletion strains, locus YDL035C, strain GPR1, active compounds read low 1.06 | S. cerevisiae deletion strains, locus YDL074C, strain BRE1, active compounds read low 1.02 | S. cerevisiae deletion strains, locus YDL101C, strain DUN1, active compounds read low 1.02 | S. cerevisiae deletion strains, locus YDL134C, strain PPH21, active compounds read low 1.02 | S. cerevisiae deletion strains, locus YDL185W, strain tfp1, active compounds read low 0.994 | S. cerevisiae deletion strains, locus YDL192W, strain arf1, active compounds read low 1.01 | S. cerevisiae deletion strains, locus YDR101C, strain arx1, active compounds read low 1.01 | S. cerevisiae deletion strains, locus YDR150W, strain NUM1, active compounds read low 1.02 | S. cerevisiae deletion strains, locus YDR162C, strain NBP2, active compounds read low 1.03 | S. cerevisiae deletion strains, locus YDR318W, strain mcm21, active compounds read low 1.01 | S. cerevisiae deletion strains, locus YDR388W, active compounds read low 0.985 | S. cerevisiae deletion strains, locus YDR502C, strain sam2, active compounds read low 1.03 | S. cerevisiae deletion strains, locus YEL061C, strain CIN8, active compounds read low 1.02 | S. cerevisiae deletion strains, locus YER110C, active compounds read low 1 | S. cerevisiae deletion strains, locus YER155C, strain BEM2, active compounds read low 1 | S. cerevisiae deletion strains, locus YER167W, strain BCK2, active compounds read low 1.04 | S. cerevisiae deletion strains, locus YGL078C, strain dbp3, active compounds read low 0.995 | S. cerevisiae deletion strains, locus YGL086W, strain mad1, active compounds read low 1.04 | S. cerevisiae deletion strains, locus YGL248W, strain PDE1, active compounds read low 1.02 | S. cerevisiae deletion strains, locus YGR078C, strain PAC10, active compounds read low 1.04 | S. cerevisiae deletion strains, locus YGR135W, strain pre9, active compounds read low 1.02 | S. cerevisiae deletion strains, locus YGR229C, strain SMI1, active compounds read low 1.03 | S. cerevisiae deletion strains, locus YGR252W, strain gcn5, active compounds read low 1.03 | S. cerevisiae deletion strains, locus YHR030C, strain SLT2, active compounds read low 1.01 | S. cerevisiae deletion strains, locus YHR079C, strain IRE1 (second series), active compounds read low 1.01 | S. cerevisiae deletion strains, locus YHR094C, strain hxt1, active compounds read low 0.995 | S. cerevisiae deletion strains, locus YHR129C, strain ARP1, active compounds read low 1.02 | S. cerevisiae deletion strains, locus YHR200W, strain rpn10, active compounds read low 1 | S. cerevisiae deletion strains, locus YIL066C, strain RNR3, active compounds read low 1.03 | S. cerevisiae deletion strains, locus YIL073C, strain SPO22, active compounds read low 1.02 | S. cerevisiae deletion strains, locus YIL125W, strain kgd1, active compounds read low 0.981 | S. cerevisiae deletion strains, locus YIR030C, strain dcg1, active compounds read low 0.996 | S. cerevisiae deletion strains, locus YJL095W, strain BCK1, active compounds read low 1.03 | S. cerevisiae deletion strains, locus YJL134W, strain LCB3, active compounds read low 1.01 | S. cerevisiae deletion strains, locus YJL168C, strain set2, active compounds read low 0.996 | S. cerevisiae deletion strains, locus YJL187C, strain SWE1 (second series), active compounds read low 1.03 | S. cerevisiae deletion strains, locus YJR043C, strain POL32, active compounds read low 1.03 | S. cerevisiae deletion strains, locus YJR075W, strain HOC1, active compounds read low 1.05 | S. cerevisiae deletion strains, locus YKL009W, strain mrt4, active compounds read low 1.02 | S. cerevisiae deletion strains, locus YKL068W, active compounds read low 0.999 | S. cerevisiae deletion strains, locus YKL085W, strain MDH1 (second series), active compounds read low 0.99 | S. cerevisiae deletion strains, locus YKL085W, strain MDH1, active compounds read low 0.99 | S. cerevisiae deletion strains, locus YKL190W, strain CNB1, active compounds read low 1.01 | S. cerevisiae deletion strains, locus YKR001C, strain vps1, active compounds read low 0.996 | S. cerevisiae deletion strains, locus YLR039C, strain RIC1, active compounds read low 1.04 | S. cerevisiae deletion strains, locus YLR058C, strain SHM2, active compounds read low 1.02 | S. cerevisiae deletion strains, locus YLR102C, strain apc9, active compounds read low 0.99 | S. cerevisiae deletion strains, locus YLR262C, strain YPT6, active compounds read low 1.08 | S. cerevisiae deletion strains, locus YLR268W, strain sec22, active compounds read low 0.949 | S. cerevisiae deletion strains, locus YLR330W, strain CHS5, active compounds read low 1.01 | S. cerevisiae deletion strains, locus YLR342W, strain FKS1 (second series), active compounds read low 1.04 | S. cerevisiae deletion strains, locus YLR371W, strain rom2, active compounds read low 0.987 | S. cerevisiae deletion strains, locus YLR418C, strain cdc73, active compounds read low 1.04 | S. cerevisiae deletion strains, locus YML016C, strain PPZ1, active compounds read low 1.02 | S. cerevisiae deletion strains, locus YML032C, strain rad52, active compounds read low 0.979 | S. cerevisiae deletion strains, locus YML124C, strain tub3, active compounds read low 0.991 | S. cerevisiae deletion strains, locus YMR078C, strain ctf18, active compounds read low 0.995 | S. cerevisiae deletion strains, locus YMR223W, strain ubp8, active compounds read low 1.04 | S. cerevisiae deletion strains, locus YMR263W, strain SAP30, active compounds read low 1.04 | S. cerevisiae deletion strains, locus YMR307W, strain GAS1, active compounds read low 1.07 | S. cerevisiae deletion strains, locus YNL067W, strain RPL9B, active compounds read low 1.04 | S. cerevisiae deletion strains, locus YNL128W, strain TEP1, active compounds read low 1.05 | S. cerevisiae deletion strains, locus YNL153C, strain GIM3, active compounds read low 1.02 | S. cerevisiae deletion strains, locus YNL233W, strain BNI4, active compounds read low 1.03 | S. cerevisiae deletion strains, locus YNL250W, strain rad50, active compounds read low 0.995 | S. cerevisiae deletion strains, locus YNL271C, strain bni1, active compounds read low 0.993 | S. cerevisiae deletion strains, locus YNL298W, strain CLA4, active compounds read low 0.989 | S. cerevisiae deletion strains, locus YNL307C, strain MCK1, active compounds read low 1.01 | S. cerevisiae deletion strains, locus YNL322C, strain KRE1, active compounds read low 1.01 | S. cerevisiae deletion strains, locus YNR052C, strain pop2, active compounds read low 0.991 | S. cerevisiae deletion strains, locus YOL006C, strain TOP1, active compounds read low 1.03 | S. cerevisiae deletion strains, locus YOL012C, strain htz1 0.919 | S. cerevisiae deletion strains, locus YOL147C, strain pex11, active compounds read low 0.995 | S. cerevisiae deletion strains, locus YOR061W, strain CKA2, active compounds read low 1.02 | S. cerevisiae deletion strains, locus YOR069W, strain VPS5, active compounds read low 1.01 | S. cerevisiae deletion strains, locus YOR136W, strain idh2, active compounds read low 1.01 | S. cerevisiae deletion strains, locus YOR144C, strain elg1, active compounds read low 0.984 | S. cerevisiae deletion strains, locus YOR184W, strain ser1, active compounds read low 1.02 | S. cerevisiae deletion strains, locus YOR316C, strain cot1, active compounds read low 0.997 | S. cerevisiae deletion strains, locus YPL055C, strain LGE1, active compounds read low 1.05 | S. cerevisiae deletion strains, locus YPL241C, strain CIN2, active compounds read low 1.02 | S. cerevisiae deletion strains, locus YPR119W, strain clb2, active compounds read low 0.986 | S. cerevisiae deletion strains, locus YPR141C, strain kar3, active compounds read low 0.978 | S. cerevisiae deletion strains, locus YPR163C, strain tif3, active compounds read low 0.997 | S. cerevisiae deletion strains, locus YPR167C, strain met16, active compounds read low 0.99 | S. cerevisiae deletion strains, strain wtn01, active compounds read low 1 | S. cerevisiae strains, strain wild type, active compounds read low 1.03
